Experimental data published in PubChem BioAssay (EPA / NIEHS).
Calls of active or inactive are those of the source. Rule for the calls: active = hit-call score of the fitted dose curve at least 0.9, where 1 is the maximum; inactive = score below 0.9.

Read-out: flavin-containing dimethylaniline monooxygenases 3 (FMO3), FMO3 (gene 2328)
Assay: LTEA_HepaRG_FMO3: Life Technologies and Expression Analysis (LTEA) Assay for flavin-containing dimethylaniline monooxygenases 3 (FMO3) using HepaRG (AID 2283453);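 for AC50: FMO3 transcript by TaqMan qRT-PCR normalized to ACTB GAPDH and POLR2A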
Conditions: mRNA level, 48 h; actives raise or lower the signal
Description: LTEA_HepaRG is a cell based, multiplexed-readout assay that uses HepaRG, a human liver cell line, with measurements taken at 48 hours after chemical dosing on a 96-well plate.LTEA_HepaRG_FMO3 is one of 102 assay component(s) measured in the LTEA HepaRG cell culture assay. It is a marker of NR mediated metabolism.Data from the assay component LTEA_HepaRG_FMO3 was analyzed into 1 endpoint. This assay endpoint, LTEA_HepaRG_FMO3, was analyzed with bidirectional fitting relative to DMSO as the negative control and baseline of activity. Using a type of inducible reporter, measures of mRNA induction for gain or loss-of-signal activity can be used to understand regulation of transcription factor activity. To generalize the intended target to other relatable targets, this assay endpoint is annotated to the oxidoreductase intended target family, where the subfamily is […].
A total of 1060 chemcials from the ToxCast library were tested in eight-point concentration-response experiments. Cell culture and cytotoxicity assays were conducted at Thermo Fisher Scientific's Custom Services facility (Madison, WI). A single lot of human HepaRG cells (Thermo Fisher Scientific, Frederick, MD) was used for the cell culture experiments. 96-well format collagen type I coated plates of human HepaRG cells were prepared using established methods. Briefly, cryopreserved HepaRG cells were thawed, plated at a density of approximately 100,000 cells/well in HepaRG Thaw, Plate, and General Purpose media (HPRG770, Thermo Fisher Scientific), and incubated for 48 hours. 0.5% DMSO was selected as vehicle control to balance the requisite need of DMSO in HepaRG cultures to maintain differentiation (for example, baseline metabolism, proportions of hepatocytes vs. cholangiocytes), while enabling further hepatic receptor pathway activation (for example, PXR and CAR) in response to chemical exposure. 48 hours after plating, the culture medium was replaced with HepaRG Serum-Free Incudtion Media. Cells were exposed to each test chemical in duplicate and maintained in CO2 incubators for another 48 hours. Chemical plates were thawed to room temperature and 200x concentrations of treatment groups were prepared. 8-point conentration-reponse curves were made with the highest exposure at 100 uM, followed by half-log dilutions, all in 0.5% DMSO. Each test plate contained variouse controls, induction positive controls (1mM phenobarbital), cytotoxicity positive controls ([…] aflatoxin B1), vehicle controls (0.5% DMSO), and total lysis controls (0.5% DMSO). Cell morphology images were taken using an Essen IncuCyte FLR automated microscope, with six 96-well plates imaged in about 24 minutes. Images were captured and exported and JPEG files. Spent culture media was transfered to black-well plates for the LDH assay, and remaining media was sorted at -80 C for later use. Cells were treated with RLT buffer and frozen until shipped for gene expression analysis. Total RNA was isolated from the cell suspension in 75 uL of Buffer RLT (Qiagen, Germantown, MD 20874) by Quintiles/Expression Analysis (Durham, NC) using a custom isolation procedure. Total RNA from each plate well was transferred to a preamplification plate. Fluidigm's 96.96 Dynamic ArrayTM (Fluidigm, Amsterdam, the Netherlands) technology was used for gene expression analyses by quantitative reverse transcription polymerase chain reaction (qRT-PCR, performed by Quintiles/Expression Analysis, Durham, NC)89. Standard TaqManTM Assays (Applied Biosystems/ThermoFisher Scientific, Foster City, CA) were used to assess the expression of 93 genes selected based on their selectivity and sensitivity to important hepatic receptors known to be modulated by environmental chemicals; importance in human hepatocyte functionality; and hepatotoxicity. […]

| SMILES | outcome | AC50 |
| --- | --- | --- |
| OCC(CO)(CBr)CBr | inactive |  |
| CCCCCCCCCCCCOS(=O)(=O)O |  | 85.6 µM (active) |
| CC(=O)Nc1ccc(O)cc1 | inactive |  |
| Cc1[nH]nc2c1N=C(c1ccccc1Cl)c1cc([N+](=O)[O-])ccc1N2 |  | 9.1 µM (active) |
| CCCCCCCCCCCCCCC | inactive |  |
| O=C(c1ccccc1)c1ccccc1 | inactive |  |
| O=C1NS(=O)(=O)c2ccccc21 | inactive |  |
| CCCCc1oc2ccccc2c1C(=O)c1cc(I)c(OCCN(CC)CC)c(I)c1 |  | 48.6 µM (active) |
| CS(=O)(=O)c1ccc([C@@H](CC2CCCC2)C(=O)Nc2cnccn2)cc1Cl |  | 78.6 µM (active) |
| CCCCC=O | inactive |  |
| CCC(C)c1ccccc1O (stereo not given) | inactive |  |
| O=C(CCCN1CCC(O)(c2ccc(Cl)cc2)CC1)c1ccc(F)cc1 |  | 73.7 µM (active) |
| CN(C)CCOC(c1ccccc1)c1ccccc1 | inactive |  |
| CN(Cc1cnc2nc(N)nc(N)c2n1)c1ccc(C(=O)N[C@@H](CCC(=O)O)C(=O)O)cc1 | inactive |  |
| N=C(N)c1ccc(OCCCCCOc2ccc(C(=N)N)cc2)cc1 |  | 6.68 µM (active) |
